# Reference: the supplement of paper PMC10338343
# ± gives the standard deviation.
# Test system: MILI (PIWIL2) piRISC loaded with L1MC piRNA (26 nt)
# Assay: pre-steady-state target cleavage rate (min^-1); guide: L1MC piRNA 5'p-UAACUAAAUACUAUGCAAGCUGUAGG; MIWI and MILI are mouse PIWI proteins and EfPiwi is from a freshwater sponge; tags in brackets are library labels; higher = faster piRNA-guided slicing of the target
# Conditions: auxiliary factor: 500 nM mouse GTSF1
# Method: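 Cleave-'n-Seq: a library of target RNAs (target site embedded in constant flanks, ACAGCATTCCGCGTTAGTGATATCCG... 5' flank; DNA-blocked outside the site) at 0.1 nM was incubated with 1 nM active mouse MILI or MIWI piRISC (synthetic 5'-monophosphorylated piRNA guide) with or without 500 nM mouse GTSF1 at 33 °C for 1 min to 16 h. Uncleaved targets were sequenced and normalised to non-target controls, and the pooled three trials were fitted to a burst-and-steady-state model to give the pre-steady-state cleavage rate (min^-1; k3 is constrained to at most 1e-4). Sequence is the target site only; target names encode pairing extent (gX:gY) and contiguous / 1-mismatch / 2-mismatch / bulge geometry. Fits with R² ≤ 0 are excluded.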
row,Sequence,pre-steady-state target cleavage rate
1,UCCUCCUACAGCUUCGAUAGUAUUUAGUUA,0.26 ± 0.017
2,UCCUGGAUGUCGAAGCAUAGUAUUUAGGUUA,0.0552 ± 0.0097
3,UCCUGGAUGUCGUUGCAUAGUAUUUGAGUUA,0.145 ± 0.034
4,UCCUGGAAGACCUUGCAUAGUAUUUAGUUA,0.212 ± 0.02
5,UCCUGGAUCAGCUUGCUUAGUAUUAAGUUA,0.129 ± 0.016
6,UCCUGGAUGUCGUGCAUAGUAUUUAGUUA,0.115 ± 0.014
7,UCCUGCUACAGCUUGCAUAGUAUUAUCUAA,0.0551 ± 0.014
8,UCCUGGAUCAGGUUGCAUUGUAUUUAGUUA,0.115 ± 0.0091
9,UCCUGGUACAGCUUGGAUAGUAUUUAGUAA,0.202 ± 0.041
10,UCCUGGAUCACUUGCAUAGUAUUUAGUUA,0.214 ± 0.018
11,UCCUCGUACAGCUUGCAUAGUAUUUUGUUA,0.143 ± 0.016
12,UCCUCCUAGAGCUUGCAUAGUAUAUAGUUA,0.249 ± 0.029
13,UCCUGCUACAGCUUGCAUAGUAUUCUAGUUA,0.26 ± 0.038
14,UCCUGGAUGUGCAUGCAUAGUAUUUAGUUA,0.116 ± 0.011
15,UCCUGGAUGUCGAUGCUUAGUAUUUUGUUA,0.0154 ± 0.0056
16,UCCUGCUACAGCAUGCUUAGUAUUUAGUUA,0.255 ± 0.017
17,UCCUGGAAGAGCUUGCAUAGUUUUUAGUUA,0.0486 ± 0.011
18,UCCUGGAUCAGCUUCGAUAGUAUUUAGUAA,0.158 ± 0.016
19,UCCUCCUACAGCUUGCUUAGUAUAUAGUUA,0.271 ± 0.024
20,UCCUGCUACAGCUUCCUUAGUAUUUAGUUA,0.251 ± 0.025
21,UCCUGGUACAGCUUGCAUAGUAUUUUCAUA,0.0352 ± 0.014

# Same assay, conditions: auxiliary factor: none (no GTSF1)
row,Sequence,pre-steady-state target cleavage rate
1,UCCUGGAUGUCGAACGUAUGUAUUUCAGUUA,< 0.0001
2,UCCUCCUACAGCUUCGAUAGUAUUUAGUUA,0.00534 ± 0.0022
3,UCCUGGAUGUCGAACGUACGUAUUUAGUUA,< 0.0001
4,UCCUGGAUGUCGAAGCAUAGUAUUUAGGUUA,0.00259 ± 0.0025
5,UCCUGGAUGUCGUUGCAUAGUAUUUGAGUUA,0.00339 ± 0.0032
6,UCCUGGAAGACCUUGCAUAGUAUUUAGUUA,0.00774 ± 0.0029
7,UCCUGGAUCAGCUUGCUUAGUAUUAAGUUA,0.00516 ± 0.0021
8,UCCUGGAUGUCGUGCAUAGUAUUUAGUUA,0.00386 ± 0.0022
9,UCCUGGAUCAGGUUGCAUUGUAUUUAGUUA,0.00671 ± 0.0024
10,UCCUGGAUCACUUGCAUAGUAUUUAGUUA,0.0066 ± 0.0022
11,UCCUCGUACAGCUUGCAUAGUAUUUUGUUA,0.00289 ± 0.0028
12,UCCUCCUAGAGCUUGCAUAGUAUAUAGUUA,0.00315 ± 0.0025
13,UCCUGGAUGUCGAACCAUUGUAAUUAGUUA,< 0.0001
14,UCCUGCUACAGCUUGCAUAGUAUUCUAGUUA,0.00709 ± 0.0024
15,UCCUGGAUGUGCAUGCAUAGUAUUUAGUUA,0.0095 ± 0.0025
16,UCCUGCUACAGCAUGCUUAGUAUUUAGUUA,0.00606 ± 0.0028
17,UCCUGGAAGAGCUUGCAUAGUUUUUAGUUA,0.004 ± 0.0023
18,UCCUCCUACAGCUUGCUUAGUAUAUAGUUA,0.00356 ± 0.0021
19,UCCUGCUACAGCUUCCUUAGUAUUUAGUUA,0.00547 ± 0.0019
